From PubChem BioAssay AID1159580 (chemical genetic matrix, 2015)
Among all 5,500 compounds or so, about 2,000 (36%) were called active. Not shown: some 18% with an inconclusive outcome. Rule as the data show it: active = normalized growth mostly below about 0.91 (no sharp cut-off); inconclusive = no clear call, values can overlap the other calls; inactive = mostly above about 0.92. Some of the results follow.

Assay: chemical genetic growth profiling, strain panel (AID 1159580);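 also: tested at 20 µM; growth read once vehicle control cultures reached saturation at 30 °C; 1 = growth at the plate median or of vehicle wells; lower values mean less growth of the strain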
Conditions: growth OD

Measured: normalized growth

O=C(N[C@@H](CO)[C@H](O)c1ccc([N+](=O)[O-])cc1)C(Cl)Cl
inactive: S. cerevisiae deletion strains, locus YJR075W, strain HOC1, stronger effect = lower value 1.02 | S. cerevisiae deletion strains, locus YKL009W, strain mrt4, stronger effect = lower value 1.01 | S. cerevisiae deletion strains, locus YKL068W, stronger effect = lower value 1 | S. cerevisiae deletion strains, locus YKL085W, strain MDH1 (second series), stronger effect = lower value 1 | S. cerevisiae deletion strains, locus YKL085W, strain MDH1, stronger effect = lower value 1 | S. cerevisiae deletion strains, locus YKL160W, strain elf1, stronger effect = lower value 1.04 | S. cerevisiae deletion strains, locus YKL190W, strain CNB1, stronger effect = lower value 1 | S. cerevisiae deletion strains, locus YKR001C, strain vps1, stronger effect = lower value 1 | S. cerevisiae deletion strains, locus YKR026C, strain gcn3, stronger effect = lower value 1.04 | S. cerevisiae deletion strains, locus YKR091W, strain srl3, stronger effect = lower value 0.999 | S. cerevisiae deletion strains, locus YLL001W, strain dnm1, stronger effect = lower value 1.01 | S. cerevisiae deletion strains, locus YLL026W, stronger effect = lower value 0.998 | S. cerevisiae deletion strains, locus YLL041C, strain sdh2, stronger effect = lower value 1.01 | S. cerevisiae deletion strains, locus YLR027C, strain aat2, stronger effect = lower value 1.02 | S. cerevisiae deletion strains, locus YLR039C, strain RIC1, stronger effect = lower value 1.01 | S. cerevisiae deletion strains, locus YLR058C, strain SHM2, stronger effect = lower value 1 | S. cerevisiae deletion strains, locus YLR102C, strain apc9, stronger effect = lower value 1.01 | S. cerevisiae deletion strains, locus YLR113W, strain HOG1, stronger effect = lower value 0.972 | S. cerevisiae deletion strains, locus YLR221C, strain rsa3, stronger effect = lower value 1.02 | S. cerevisiae deletion strains, locus YLR258W, strain gsy2, stronger effect = lower value 1.01 | S. cerevisiae deletion strains, locus YLR262C, strain YPT6 (second series), stronger effect = lower value 1.01 | S. cerevisiae deletion strains, locus YLR262C, strain YPT6, stronger effect = lower value 1.03 | S. cerevisiae deletion strains, locus YLR268W, strain sec22, stronger effect = lower value 1.05 | S. cerevisiae deletion strains, locus YLR320W, strain mms22, stronger effect = lower value 1 | S. cerevisiae deletion strains, locus YLR330W, strain CHS5, stronger effect = lower value 0.999 | S. cerevisiae deletion strains, locus YLR342W, strain FKS1 (second series), stronger effect = lower value 1.01 | S. cerevisiae deletion strains, locus YLR342W, strain FKS1, stronger effect = lower value 1.01 | S. cerevisiae deletion strains, locus YLR357W, strain rsc2, stronger effect = lower value 1.08 | S. cerevisiae deletion strains, locus YLR370C, strain arc18, stronger effect = lower value 1.02 | S. cerevisiae deletion strains, locus YLR371W, strain rom2, stronger effect = lower value 1.02 | S. cerevisiae deletion strains, locus YLR384C, strain iki3, stronger effect = lower value 1.02 | S. cerevisiae deletion strains, locus YLR418C, strain cdc73, stronger effect = lower value 1.01 | S. cerevisiae deletion strains, locus YML016C, strain PPZ1, stronger effect = lower value 1 | S. cerevisiae deletion strains, locus YML032C, strain rad52, stronger effect = lower value 1.03 | S. cerevisiae deletion strains, locus YML120C, strain ndi1, stronger effect = lower value 1 | S. cerevisiae deletion strains, locus YML124C, strain tub3, stronger effect = lower value 1 | S. cerevisiae deletion strains, locus YMR058W, strain fet3, stronger effect = lower value 1.01 | S. cerevisiae deletion strains, locus YMR078C, strain ctf18, stronger effect = lower value 1.01 | S. cerevisiae deletion strains, locus YMR125W, strain sto1, stronger effect = lower value 1.02 | S. cerevisiae deletion strains, locus YMR129W, stronger effect = lower value 1.02 | S. cerevisiae deletion strains, locus YMR205C, strain PFK2, stronger effect = lower value 1 | S. cerevisiae deletion strains, locus YMR223W, strain ubp8, stronger effect = lower value 0.974 | S. cerevisiae deletion strains, locus YMR231W, strain pep5, stronger effect = lower value 1.02 | S. cerevisiae deletion strains, locus YMR263W, strain SAP30, stronger effect = lower value 1.02 | S. cerevisiae deletion strains, locus YMR307W, strain GAS1, stronger effect = lower value 0.986 | S. cerevisiae deletion strains, locus YNL067W, strain RPL9B, stronger effect = lower value 1.03 | S. cerevisiae deletion strains, locus YNL071W, strain lat1, stronger effect = lower value 1.02 | S. cerevisiae deletion strains, locus YNL128W, strain TEP1, stronger effect = lower value 1.01 | S. cerevisiae deletion strains, locus YNL153C, strain GIM3, stronger effect = lower value 1.03 | S. cerevisiae deletion strains, locus YNL183C, strain NPR1, stronger effect = lower value 0.921 | S. cerevisiae deletion strains, locus YNL209W, strain ssb2, stronger effect = lower value 1.03 | S. cerevisiae deletion strains, locus YNL233W, strain BNI4, stronger effect = lower value 1.02 | S. cerevisiae deletion strains, locus YNL248C, strain rpa49, stronger effect = lower value 1.04 | S. cerevisiae deletion strains, locus YNL250W, strain rad50, stronger effect = lower value 1 | S. cerevisiae deletion strains, locus YNL271C, strain bni1, stronger effect = lower value 1.01 | S. cerevisiae deletion strains, locus YNL298W, strain CLA4, stronger effect = lower value 1.02 | S. cerevisiae deletion strains, locus YNL307C, strain MCK1, stronger effect = lower value 1.01 | S. cerevisiae deletion strains, locus YNL322C, strain KRE1 (second series), stronger effect = lower value 1.04 | S. cerevisiae deletion strains, locus YNL322C, strain KRE1, stronger effect = lower value 0.999 | S. cerevisiae deletion strains, locus YNR049C, strain mso1, stronger effect = lower value 1.01 | S. cerevisiae deletion strains, locus YNR052C, strain pop2, stronger effect = lower value 1.01 | S. cerevisiae deletion strains, locus YOL006C, strain TOP1, stronger effect = lower value 1.1 | S. cerevisiae deletion strains, locus YOL012C, strain htz1 1.24 | S. cerevisiae deletion strains, locus YOL147C, strain pex11, stronger effect = lower value 1.03 | S. cerevisiae deletion strains, locus YOR001W, strain rrp6, stronger effect = lower value 1.02 | S. cerevisiae deletion strains, locus YOR061W, strain CKA2, stronger effect = lower value 1.01 | S. cerevisiae deletion strains, locus YOR069W, strain VPS5, stronger effect = lower value 1 | S. cerevisiae deletion strains, locus YOR070C, strain gyp1, stronger effect = lower value 1 | S. cerevisiae deletion strains, locus YOR080W, strain dia2, stronger effect = lower value 1.02 | S. cerevisiae deletion strains, locus YOR083W, strain WHI5, stronger effect = lower value 0.984 | S. cerevisiae deletion strains, locus YOR106W, strain vam3, stronger effect = lower value 1.02 | S. cerevisiae deletion strains, locus YOR136W, strain idh2, stronger effect = lower value 0.998 | S. cerevisiae deletion strains, locus YOR144C, strain elg1, stronger effect = lower value 1.01 | S. cerevisiae deletion strains, locus YOR184W, strain ser1, stronger effect = lower value 1 | S. cerevisiae deletion strains, locus YOR231W, strain MKK1, stronger effect = lower value 0.956 | S. cerevisiae deletion strains, locus YOR265W, strain rbl2, stronger effect = lower value 1.02 | S. cerevisiae deletion strains, locus YOR270C, strain vph1, stronger effect = lower value 1.07 | S. cerevisiae deletion strains, locus YOR290C, strain snf2, stronger effect = lower value 1.02 | S. cerevisiae deletion strains, locus YOR316C, strain cot1, stronger effect = lower value 1.01 | S. cerevisiae deletion strains, locus YPL051W, strain arl3, stronger effect = lower value 1.02 | S. cerevisiae deletion strains, locus YPL055C, strain LGE1, stronger effect = lower value 0.986 | S. cerevisiae deletion strains, locus YPL078C, strain atp4, stronger effect = lower value 1.03 | S. cerevisiae deletion strains, locus YPL106C, strain sse1, stronger effect = lower value 1.01 | S. cerevisiae deletion strains, locus YPL240C, strain hsp82, stronger effect = lower value 1.01 | S. cerevisiae deletion strains, locus YPL241C, strain CIN2, stronger effect = lower value 1 | S. cerevisiae deletion strains, locus YPL256C, strain CLN2, stronger effect = lower value 0.955 | S. cerevisiae deletion strains, locus YPR119W, strain clb2, stronger effect = lower value 1 | S. cerevisiae deletion strains, locus YPR141C, strain kar3, stronger effect = lower value 0.995 | S. cerevisiae deletion strains, locus YPR163C, strain tif3, stronger effect = lower value 1.02 | S. cerevisiae deletion strains, locus YPR167C, strain met16, stronger effect = lower value 0.999 | S. cerevisiae deletion strains, strain wtn01, stronger effect = lower value 1.04 | S. cerevisiae strains, strain wild type, stronger effect = lower value 1
